Assay results published in PubChem BioAssay (NCI).
Where “and” joins values, the source holds several entries; their conditions need not be identical. Identical values can stand only once. About 83,000 compounds went through this panel and 20% of them were active in at least one assay; those are over-represented in the sample as a whole.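 48-hour exposure, single concentration, 96-well plates; percent growth endpoint where 0 means no net growth. Active: below 10.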 Values without a mark were called inactive. Calls of active or inactive are those of the source.

Each molecule was assayed on MDA-MB-468 breast (assay: NCI-60 one-dose screen, 48 h (100 = growth as untreated, 0 = no growth, -100 = all killed)). Conditions: 10 µM unless noted.
With `O=C(CN(C(=O)Cn1c(=O)n2nnnc2c2ccccc21)c1ccccc1C(F)(F)F)Nc1ccc(C(F)(F)F)cc1` the growth was 108%. Molecule `NC(N)=NN=c1c(=O)c2ccccc2c1=O` has a growth of 106%. `CCOC(=O)C(C#N)Cc1ccccc1` (stereo not given) showed a growth of 115%. `CCOC(=O)C1=C(N)Oc2c(sc3c(C)cccc23)C1c1ccc(OC)cc1` (stereo not given) was tested, and the growth was 0.934% (active). `CCCCOc1ccc(/C=N/Nc2cc(C)nc3ccc(Br)cc23)cc1` was tested, and the growth was 32.2%. `C=C1CC[C@@H]2[C@](C)(COC(C)=O)[C@H](OC(C)=O)CC[C@@]2(C)[C@@H]1CC(Nc1ccc(S(=O)(=O)NC(C)=O)cc1)C1=CCOC1=O` (stereo not given in full) was tested, and the growth was -53.9% (active). With `O=C1CCC(C(=O)NCCNCCNC(=O)C2CCC(=O)N2)N1` (stereo not given) the growth was 89.7%. With `Cc1cc2cc3c(=O)[nH]c(=O)cc-3n(CC(O)C(O)C(O)CO)c2cc1C` (stereo not given) the growth was 122%. `C#CCOc1ccccc1/C=N/Nc1nc(-c2ccc(Cl)cc2)cs1` gave a growth of 95.6%. In the case of `COc1ccc(/C=C(/C#N)n2nnc3cccc(F)c32)cc1`, the growth is reported as -5.27% (active). `CN1CCN(Cc2ccc(NC(=O)c3cncc(C#Cc4c(N)ncc5ccc(F)cc45)c3)cc2C(F)(F)F)CC1` showed a growth of 54.3%. `C=CCCCCOc1cccc(/C=C2\N=C3SCCCN3C2=O)c1` gave a growth of 89%. With `C#COc1cccc(Nc2ncnc3ncc(NC(=O)CCl)cc23)c1` the growth was 4.95% [6.25 µM] (active). Work on `COc1cc(Cc2cc(-c3ccc(Cl)cc3)n[nH]c2=O)ccc1O` yielded a growth of 73.9%. Molecule `Cc1ccc(C)c2c1sc1nc3nc4sc5ccccc5n4c(=N)c3c(=O)n12` has a growth of 88.7%. Work on `C=COC(=O)CCCCCCCCC` yielded a growth of 100%. `CCOC(=O)c1cc(C(=O)c2cc(OC)cc(OC)c2)n2ncccc12` showed a growth of 26.3%. In the case of `COc1cccc(-c2cc(C(=O)Nc3ccc(/C=C/c4ccc(OC5CCN(C)CC5)cc4)cc3)ccc2OC)c1`, the growth is reported as -36.4% (active). In the case of `COC(=O)c1ccc2c(c1)[n+](=O)c(C(C)=O)c(C(F)(F)F)n2[O-]`, the growth is reported as -83.7% (active). Molecule `COc1cc(-c2nn3c(/C=C4/C(=O)Nc5ccccc54)c(-c4ccc(C)cc4)nc3s2)cc(OC)c1OC` has a growth of 41%. For `COc1cc(CNC(=O)CCCC/C=C/C(C)C)ccc1OCc1cn(-c2ccc(C(F)(F)F)cc2)nn1`, the growth was 84.8%. `CCOC(=O)c1c(C)nc2c(c1N)/C(=C/c1ccc(OC)cc1)C(=O)N2Cc1ccc(F)cc1` was tested, and the growth was -16.4% (active). Work on `O=C(NCCc1ccccc1)C1CCC(=O)N1Cc1ccc(Br)cc1` (stereo not given) yielded a growth of 108%. `N#Cc1c(-c2ccc(F)cc2)nc2c(C#N)c(Nc3ccccc3)nn2c1N` gave a growth of 103%. With `COc1ccc2[nH]c(O)c(/C=c3/cc4c(c(-c5cc(OC)c(OC)c(OC)c5)n3)=Nc3ccccc3-4)c2c1` the growth was 49.7%. With `Cc1c(C(=O)C(SC(=S)N2CCOCC2)SC(=S)N2CCOCC2)nnn1-c1ccc([N+](=O)[O-])cc1` the growth was 92.7%. For `CSC1=C(N)C(=O)c2[nH]cc(CO)c2C1=N`, the growth was -73.5% (active). In the case of `Cc1ccsc1[C@H]1c2[nH]c3ccccc3c2C[C@H]2C(=O)N(CCCCCCC(=O)NO)CC(=O)N12`, the growth is reported as 46.6%. For `CN(Cc1cnc2nc(N)nc(N)c2n1)c1c(Cl)cc(C(=O)NC(CCC(=O)O)C(=O)O)cc1Cl` (stereo not given), the growth was 15.3%. In the case of `CN1CCN(CCCOc2ccc3nc(Nc4ccc(C(F)(F)F)c(Cl)c4)ccc3c2)CC1`, the growth is reported as 30%. For `Oc1cccc2ccc(N/N=C/c3cc(CN4CCCCC4)c(O)c4ncccc34)nc12`, the growth was -26.3% (active). `Cc1ccc2sc3c(NCCN)nc4ccccc4c3c(=O)c2c1` showed a growth of 56.8%. For `Clc1ccc(C2=NN(c3ccc(Cl)cc3)C(c3cccc(Nc4ccnc5cc(Cl)ccc45)c3)C2)cc1` (stereo not given), the growth was 78.2%. In the case of `COC(=O)OC1C(O[C@H]2C[C@H]3[C@@H]4CC=C5C[C@@H](O)CC[C@]5(C)[C@H]4CC[C@]3(C)[C@H]2[C@H](C)C(=O)CCC(C)C)OCC(O)C1OC1OCC(O)C(O)C1OC(=O)c1ccc(OC)cc1` (stereo not given in full), the growth is reported as -22.8% (active). In the case of `C=C(C)[C@@H]1CC[C@]2(CN)CC[C@]3(C)[C@H](CC[C@@H]4[C@@]5(C)CCCNC(C)(C)[C@@H]5CC[C@]43C)[C@@H]12`, the growth is reported as -65.5% (active). In the case of `Cc1c2c(cc3c1[nH]c1ccccc13)C=NCC2`, the growth is reported as 80.2%. For `COc1ccc(-c2nn3c(-c4ccccc4F)nnc3s2)cc1`, the growth was 6.82% (active). Molecule `CC1(O)CCCCC1O` (stereo not given) has a growth of 108%. With `O=C(NC1CCN(Cc2ccccc2)CC1)c1cc(C(=O)NC2CCN(Cc3ccccc3)CC2)cc(C(=O)NC2CCN(Cc3ccccc3)CC2)c1` the growth was 84.9%. For `CCN(CC)Cc1cc2[nH]c3c4ccc(Cl)cc4ncc3c2cc1OC`, the growth was -12.8% (active) and -25.8% (active).
